Read-out in assay [1]: Collagen I, COL1A1 (gene 1277)
The assay can be described thus: BSK_MyoF_CollagenI: BioMAP Diversity Plus: MyoF Assay for Collagen I Biomarker Activity (AID 2284238). To be noted: primary human lung fibroblasts. Put shortly: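 Human lung fibroblasts were exposed to test chemical for 24 h, then Collagen I was quantified by ELISA. Activity was fitted in the increasing direction against DMSO as the negative control and baseline.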

Read-out in assay [2]: Collagen III, COL3A1 (gene 1281)
The assay can be described thus: BSK_MyoF_CollagenIII: BioMAP Diversity Plus: MyoF Assay for Collagen III Biomarker Activity (AID 2284239). The note with it: primary human lung fibroblasts. In outline:
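Human lung fibroblasts were dosed with chemicals and, 24 hours later, collagen III was measured by ELISA. Activity was fitted in the positive direction against the DMSO negative-control baseline.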

Read-out in assay [3]: Interleukin 17F (IL17F), IL17F (gene 112744)
The assay can be described thus: BSK_BT_xIL17F: BioMAP Diversity Plus: BT Assay for Interleukin 17F (IL17F) Biomarker Activity (AID 2284243). To be noted: primary human B cells with PBMC. In outline:
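B cell/PBMC co-culture (human primary), 24 h compound exposure; sIL-17F by Luminex xMAP; gain-of-signal fit vs DMSO baseline.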

Read-out in assay [4]: Actin alpha 1 (ACTA1), ACTA1 (gene 58)
Put plainly: BSK_MyoF_ACTA1: BioMAP Diversity Plus: MyoF Assay for Actin alpha 1 (ACTA1) Biomarker Activity (AID 2284244). To be noted: primary human lung fibroblasts. In outline:
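alpha-SMA levels read by ELISA against DMSO baseline, 24 h post-dose, in primary human lung fibroblasts. Parallel cultures stained with 0.1% SRB after 10% TCA fixation (560 nm) to flag overt cytotoxicity.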

Read-out in assay [5]: Interleukin 2 (IL2), IL2 (gene 3558)
Put plainly: BSK_BT_xIL2: BioMAP Diversity Plus: BT Assay for Interleukin 2 (IL2) Biomarker Activity (AID 2284245). The note with it: primary human B cells with PBMC. In outline: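 Secreted IL-2 was read by Luminex xMAP from B cells co-cultured with PBMC (human primary) 24 h post-dosing; activity was analysed as gain of signal relative to DMSO vehicle.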

Read-out in assay [6]: Basic fibroblast growth factor (bFGF), FGF2 (gene 2247)
The assay can be described thus: BSK_MyoF_bFGF: BioMAP Diversity Plus: MyoF Assay for Basic fibroblast growth factor (bFGF) Biomarker Activity (AID 2284246). To be noted: primary human lung fibroblasts. Put shortly: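 bFGF was measured by ELISA in primary human lung fibroblasts 24 h after chemical addition. Signal was analysed as positive-direction change relative to DMSO baseline.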

Read-out in assay [7]: Collagen IV, COL4A1 (gene 1282)
The assay can be described thus: BSK_MyoF_CollagenIV: BioMAP Diversity Plus: MyoF Assay for Collagen IV Biomarker Activity (AID 2284247). To be noted: primary human lung fibroblasts. In outline: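 Collagen IV quantified by ELISA in human lung fibroblast cultures 24 h after chemical treatment, with DMSO as baseline. Parallel SRB staining (0.1% SRB after TCA fixation, 560 nm) flags overt cytotoxicity.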

Read-out in assay [8]: Monokine induced gamma interferon (MIG), CXCL9 (gene 4283)
Put plainly: BSK_KF3CT_MIG: BioMAP Diversity Plus: KF3CT Assay for Monokine induced gamma interferon (MIG) Biomarker Activity (AID 2284248). To be noted: primary human keratinocytes with fibroblasts. Put shortly:
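Human keratinocyte plus foreskin fibroblast primary co-culture dosed with test chemical for 24 h; MIG level measured by ELISA and fitted in the positive direction against DMSO as baseline.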

Read-out in assay [9]: Vascular cell adhesion molecule 1 (VCAM1), VCAM1 (gene 7412)
The assay can be described thus: BSK_BF4T_VCAM1: BioMAP Diversity Plus: BF4T Assay for Vascular cell adhesion molecule 1 (VCAM1) Biomarker Activity (AID 2284249). The note with it: primary human bronchial epithelial cells with fibroblasts. In outline:
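Cell-surface VCAM-1 quantified by ELISA after 24 h chemical exposure of human bronchial epithelial/dermal fibroblast co-cultures, with SRB staining in parallel wells for cytotoxicity; DMSO baseline, positive-direction fitting.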

Read-out in assay [10]: Collagen I, COL1A1 (gene 1277)
The assay can be described thus: BSK_hDFCGF_CollagenI: BioMAP Diversity Plus: hDFCGF Assay for Collagen I Biomarker Activity (AID 2284250). The note with it: primary human foreskin fibroblasts. Put shortly:
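Collagen I quantified by ELISA 24 h after chemical dosing of human dermal fibroblast primary cells, with parallel SRB staining (0.1%, TCA-fixed, 560 nm) for overt cytotoxicity.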

Read-out in assay [11]: Interferon-inducible T-cell alpha chemoattractant (ITAC), CXCL11 (gene 6373)
Put plainly: BSK_hDFCGF_ITAC: BioMAP Diversity Plus: hDFCGF Assay for Interferon-inducible T-cell alpha chemoattractant (ITAC) Biomarker Activity (AID 2284251). The note with it: primary human foreskin fibroblasts. In outline: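 I-TAC levels were read by ELISA on human dermal foreskin fibroblast primary cultures 24 h after dosing, analysed against DMSO in the positive direction. Cytotoxicity was assessed alongside by sulforhodamine B total-protein staining.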

Read-out in assay [12]: Plasminogen activator inhibitor-1 (PAI1), SERPINE1 (gene 5054)
The assay can be described thus: BSK_KF3CT_PAI1: BioMAP Diversity Plus: KF3CT Assay for Plasminogen activator inhibitor-1 (PAI1) Biomarker Activity (AID 2284252). To be noted: primary human keratinocytes with fibroblasts. Put shortly:
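PAI-1 levels quantified by ELISA after 24 h compound exposure of primary human skin keratinocytes co-cultured with fibroblasts. Activity is the gain relative to DMSO; cytotoxicity tracked in parallel cultures via SRB staining.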

Read-out in assay [13]: Monocyte Chemoattractant Protein-1 (MCP1), CCL2 (gene 6347)
Put plainly: BSK_IMphg_MCP1: BioMAP Diversity Plus: IMphg Assay for Monocyte Chemoattractant Protein-1 (MCP1) Biomarker Activity (AID 2284253). To be noted: primary human endothelial cells with macrophages. In outline:
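ELISA readout of MCP-1 at 24 hours in IMphg co-cultures of venular endothelial cells and macrophages, normalised to DMSO; parallel cultures stained with sulforhodamine B for overt cytotoxicity.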

Read-out in assay [14]: Interleukin-8 (IL8), CXCL8 (gene 3576)
The assay can be described thus: BSK_KF3CT_IL8: BioMAP Diversity Plus: KF3CT Assay for Interleukin-8 (IL8) Biomarker Activity (AID 2284254). The note with it: primary human keratinocytes with fibroblasts. Put shortly: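 Human primary keratinocyte plus foreskin fibroblast co-culture dosed with test chemicals; IL-8 measured by ELISA 24 h after dosing. Activity fitted in the positive direction relative to DMSO negative control.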

Read-out in assay [15]: Macrophage Inflammatory Protein-1 Alpha (MIP1a), CCL3 (gene 6348)
The assay can be described thus: BSK_IMphg_MIP1a: BioMAP Diversity Plus: IMphg Assay for Macrophage Inflammatory Protein-1 Alpha (MIP1a) Biomarker Activity (AID 2284255). The note with it: primary human endothelial cells with macrophages. In outline: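 MIP-1a protein levels were quantified by ELISA after 24 h treatment of human endothelial cell–macrophage co-cultures, compared with DMSO. Parallel cultures were fixed with TCA and stained with 0.1% SRB to gauge overt cytotoxicity.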

Read-out in assay [16]: Plasminogen activator inhibitor-1 (PAI1), SERPINE1 (gene 5054)
The assay can be described thus: BSK_MyoF_PAI1: BioMAP Diversity Plus: MyoF Assay for Plasminogen activator inhibitor-1 (PAI1) Biomarker Activity (AID 2284256).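 Note: PAI-1 protein level measured by ELISA in fibroblast cultures; PAI-1 read 24 h after compound addition.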 The note with it: primary human lung fibroblasts. Put shortly:
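ELISA read-out of PAI-1 from primary human lung fibroblast cultures 24 h after dosing; gain-of-signal fit versus DMSO control.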

Assay [17] can be described thus: CCTE_Mundy_HCI_Cortical_NOG_BPCount: CCTE's Neurite Outgrowth Assay in rat cortical cells for Branch Point Count, Mundy Lab (AID 2284237).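 For AC50: branch points counted about two days after chemical exposure.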 In outline: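 Measured 50.33 h after dosing, this morphology endpoint uses rat primary cortical cultures labelled for betaIII-tubulin. Branch points are quantified by high-content imaging, with DMSO as negative control and baseline.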

Assay [18] is described as follows: CCTE_Mundy_HCI_hNP1_Casp3_7: CCTE's Caspase-Glo 3/7 Assay in human neuroprogenitor cells for Apoptosis, Mundy Lab (AID 2284240). In outline: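 Apoptosis is scored by activated caspase-3/7 luminescence in WA09-derived neural progenitor cells, measured 26.5 h after chemical dosing. Values represent gain of signal relative to DMSO vehicle.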
A short description of assay [19]: CCTE_Mundy_HCI_hNP1_CellTiter: CCTE's Cell Titer-Glo 2 Assay in human neuroprogenitor cells for Viability, Mundy Lab (AID 2284241; active = hit-call score of the fitted dose curve at least 0.9, where 1 is the maximum). In outline: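 Human neural progenitor cells (hNP1, WA09-derived) were plated on poly-L-ornithine/laminin and grown 40 to 44 hours at 37 °C, 5% CO2 before chemical addition. Twenty-four hours later, ATP was measured by CellTiter-Glo luminescence; loss of signal versus DMSO indicates reduced viability.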
(In ATP-based viability assays light output follows the ATP content of the culture.)

Assay [20] in a line: CCTE_Mundy_HCI_Cortical_Synap_Neur_Matur_NeuronCount: CCTE's Synaptogenesis and Neurite Maturation Assay in rat cortical cells for Neuron Count, Mundy Lab (AID 2284242; active = hit-call score of the fitted dose curve at least 0.9, where 1 is the maximum). Put shortly: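 Neuron counts come from automated high-content imaging of Hoechst nuclei and MAP2/synaptophysin immunostaining at DIV 12, with loss of signal judged against DMSO. Cultures of rat cortical cells had glial growth arrested by AraC at DIV 5; chemical exposure began DIV 7.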

The structures appear in SMILES notation. Several values for one entry are separate records, joined by “and”; a condition that tells them apart may be missing. Equal entries are not always repeated. Inconclusive results are not listed. Where a structure was tested more than once in an assay, its records may differ in their call. Activity calls are given as the source filed them. Rule for the calls, unless noted: active = hit-call score of the fitted dose curve at least 0.9, where 1 is the maximum; inactive = score below 0.9.

As a reminder, the AC50 is the midpoint of the concentration-response curve, whichever way the signal moves. With `Cn1cnc([N+](=O)[O-])c1Sc1ncnc2nc[nH]c12`, the outcome in assay [1], in [2], in assay [3], in assay [4], in [6] and in assay [7] was inactive. Further, the result in assay [8], in assay [9], in [10], in [12], in assay [13] and in [14] was inactive. Further, the result in assay [15] and in [16] was inactive. Moreover, the AC50 in [4] is 0.254 µM (active); in assay [5], 9.43 µM (active) and 12.6 µM (active); in assay [9], 12.6 µM (active); in assay [11] it was 3.66 µM (active) and 12.6 µM (active); in assay [15] it was 12.2 µM (active).
`CC[C@H]1OC(=O)[C@H](C)[C@@H](O[C@H]2C[C@@](C)(OC)[C@@H](O)[C@H](C)O2)[C@H](C)[C@@H](O[C@@H]2O[C@H](C)C[C@H](N(C)C)[C@H]2O)[C@](C)(O)C[C@@H](C)C(=O)[C@H](C)[C@@H](O)[C@]1(C)O`: the outcome in assay [17], in assay [18], in assay [19] and in [20] was inactive.
Consider `O=P(OC(CCl)CCl)(OC(CCl)CCl)OC(CCl)CCl`, for which the concentration at half-maximal activity (AC50) in assay [17] was 20.8 µM (active). Further, the compound was called inactive in assay [18] and in [20].
Turning to `O=C1CCC(N2C(=O)c3ccccc3C2=O)C(=O)N1` (stereo not drawn), the outcome in assay [17], in [18], in assay [19] and in assay [20] was inactive.
Regarding `NC(=O)NO`, the outcome in [17], in assay [18], in [19] and in assay [20] was inactive.
In the case of `Cn1c(=O)c2c(ncn2C)n(C)c1=O`, the outcome in assay [17], in [18], in [19] and in assay [20] was inactive.

The values above are taken from PubChem BioAssay (EPA / NIEHS).
